A selection: hits, their analogues and other compounds. The true share with any hit is near 5.2%.
FBPA coupling cs: qHTS Assay for Inhibitors of Fructose-1,6-bisphosphate Aldolase from Giardia Lamblia: Coupling assay counterscreen | AID 2472, 2010 | 290,000 tested, 0.67% active | coupling enzyme system counterscreen, AmpLite Red fluorescence | activity change, negative = inhibition, % at 58.2 µM, hits read low; in the data active means activity change below about -30%
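Counterscreen of the coupled detection system alone, without aldolase: glyceraldehyde-3-phosphate coupling enzymes plus AmpLite Red readout. Compounds at 57.5 uM final, 10 min RT preincubation, 20 min RT reaction, fluorescence 525/598 nm.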
Tau ThT inhib: qHTS for Inhibitors of Tau Fibril Formation, Thioflavin T Binding | Microtubule-associated protein tau (Homo sapiens), P10636 | recombinant tau K18 P301L, heparin-induced fibrillization, ThT fluorescence | Potency, µM (doses to about 57.4 µM), without a hit: top-dose activity, negative = inhibition, most hits filed as inhibitors | 270,000 tested, 2.1% active; further: potency means the concentration at half of the fitted maximal effect; nearly all actives have a fitted effect of over 55% in size
Target sequence (P10636 561-689 P618L limits assumed): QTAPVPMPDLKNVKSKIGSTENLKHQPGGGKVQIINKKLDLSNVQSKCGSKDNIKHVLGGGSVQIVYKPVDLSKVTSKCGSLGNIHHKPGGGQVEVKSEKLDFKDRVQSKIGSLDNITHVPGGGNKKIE
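ThT emission at 510 nm, taken 1 hr after adding 30 uM dye, quantifies aggregates formed when 20 uM heparin acts on human tau K18 P301L for 6 hr at 37 C.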
Tau fibril FP: qHTS for Inhibitors of Tau Fibril Formation, Fluorescence Polarization; Potency, µM (series often up to 57.7 µM), for inactives: top-dose activity, negative = inhibition, actives largely listed as inhibitors; 280,000 tested, 0.39% active; K18 P301L tau heparin fibrillization, Alexa594 FP, 6 h; further: potency means the concentration at half of the fitted maximal effect; nearly all actives have a fitted effect of over 55% in size
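Recombinant K18 P301L […], labeled with Alexa 594 at 0.24 uM over 15 uM unlabeled; heparin inducer 20 uM final; 37 C, 6 hr; FP endpoint.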
Tau fluor counter: Counterscreen qHTS for Inhibitors of Tau Fibril Formation, Fluorescence Polarization; tau K18 P301L (four-repeat tau fragment) Alexa594 fluorescence, heparin fibrillization; Potency, µM (highest dose often 57.7 µM), for inactives: at the highest dose activity change, negative = decrease; 280,000 tested, 0.93% active; AID 1463, 2008; further: potency means the concentration at half of the fitted maximal effect; nearly all actives have a fitted effect of over 55% in size
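Human K18 P301L tau (15 uM unlabeled plus 0.24 uM Alexa 594-labeled, final) in 100 mM sodium acetate pH 7 was mixed with compound and 20 uM heparin and incubated 6 hr at 37 C.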
Sfp inh: qHTS Assay for Inhibitors of Bacillus subtilis Sfp phosphopantetheinyl transferase (PPTase) | 4'-phosphopantetheinyl transferase ffp (Bacillus subtilis), Q9F4F7 | 310,000 tested, 3.5% active | Biochemical Sfp PPTase activity, qHTS | Potency, µM, for inactives: largest response in the series, negative = inhibition, usual class: inhibitors | AID 1490, 2009;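 further: the enzyme is Sfp with the accession as filed and its product quenches rhodamine fluorescence; potency means the concentration at half of the fitted maximal effect; 0% = enzyme reaction without inhibitor and -100% = no enzyme wells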
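After 15 min at room temperature with compound, 15 nM Sfp received 5 uM rhodamine-CoA plus 12.5 uM BHQ-2-ybbR (50 mM Hepes pH 7.6, 10 mM MgCl2). Rate came from the fluorescence difference over 30 min, ex 525/em 598 nm.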
* = called active by the depositor; ? = inconclusive; . = no result given; [ ] = dose if it differs, or a comment. Unless noted, the call rests on the fitted dose curve; in most records, active means well fitted curve in the direction sought with a large enough effect; inconclusive means small, poorly fitted or top-dose-only effect, or another doubt; inactive means no such curve, though single readings can be large; an effect the other way counts as inactive or inconclusive. Unless noted, on the % scale 0 is the no-effect control and ±100 the full control effect.

SMILES | FBPA coupling cs | Tau ThT inhib | Tau fibril FP | Tau fluor counter | Sfp inh
CCCCn1c(SCC(=O)NC(C)CC)nc2ccc(N3CCOCC3)cc2c1=O (stereo not given) | -36* | ? | -8% | ? | 56µM*
O=c1[nH]c2ccccc2c(O)c1O | -73* | 3.2µM* | 7.1µM* | -23% | 0.32µM*
COc1cccc(N2CCN(C(=O)Cn3ncc4c(=O)oc5ccccc5c43)CC2)c1 | . | ? | -2% | -18% | .
COc1cc(-c2nc3cccc(C)n3c2Nc2ccc3c(c2)OCCO3)ccc1O | . | ? | 4% | 18µM*[quencher] | .
COc1ccc(OC)c(/C=N/N=C2\SCC(=O)N2Cc2ccco2)c1 | 0 | -4% | ? | ? | 56µM*
Cc1nn(C)c2nc(NNC(=O)Nc3cc(Cl)nc(Cl)c3)cc(C(C)C)c12 | 4 | -20% | -4% | ? | -30%
Cc1ccc(NC2=C(CC(=O)O)C(c3ccc(F)cc3)N(c3ccc(C)cc3)C2=O)cc1 (stereo not given) | . | -12% | 0% | 5% | .
COc1cc(N2C(=O)C=CC2=O)c(OC)cc1Cl | 1 | ? | -3% | 0% | 3.5µM*
CCOc1ccccc1NC(=O)CN1C(=O)COc2ccc(S(=O)(=O)NC3CCCC3)cc21 | . | -2% | 8% | -6% | .
COc1ccccc1/C=C1\SC(=S)N(NS(=O)(=O)c2ccccc2)C1=O | 9 | . | . | . | -14%
COc1ccc(/C=C/N(CCc2ccc(OC)c(OC)c2)C(=O)C(F)(F)F)cc1 | 0 | -8%[11.5 µM] | 0%[11.6 µM] | -18%[11.6 µM] | 11%
Cc1ccc2nc3sc(C(=O)NCCCN(C)c4ccccc4)cc3cc2c1 | . | ? | 4% | ? | .
COc1ccc(C(=O)Nc2ccc3nc(N4CCC(C)CC4)cc(C)c3c2)cc1 | . | ? | -7% | 5µM*[quencher] | .
CCS(=O)(=O)C1=NN2C(=N)/C(=C\c3ccc(OC(=O)c4ccco4)c(Br)c3)C(=O)N=C2S1 | 8 | . | . | . | -7%
CCCNC(=O)C1CCC(Cn2c(=O)c3sccc3n(CC(=O)NCc3cccc(OC)c3OC)c2=O)CC1 (stereo not given) | . | -4% | -17% | -7% | .
CN1CCc2c(sc3c2C(=O)NC(c2cn(Cc4ccccc4)c4ccccc24)N3)C1 (stereo not given) | -3 | 18µM* | ? | -25% | -22%
COC(=O)c1c(N2C(=O)CC(Sc3ncccc3C(=O)O)C2=O)sc(C)c1C (stereo not given) | 15 | . | -2% | ? | 89µM*
O=C(CSc1nc(-c2ccccc2)[nH]c1-c1ccc(F)cc1)NC1CCCC1 | . | -14% | 11% | 28µM*[quencher] | .
Clc1nssc1=Nc1ccccc1 | 4 | 28µM* | 40µM* | -23% | 20µM*
O=C(CCCN1C(=O)/C(=C/c2ccccc2)SC1=S)Nc1cccc(O)c1 | -1 | ? | ? | 14µM*[quencher] | 0%
S=c1nc(-c2ccccc2)n(Cc2ccco2)c2c1CCCC2 | 1 | ? | -4% | -13% | -21%
O=c1c(C(c2ccc(O)cc2)c2c(O)nc3n(c2=O)CCCS3)c(O)nc2n1CCCS2 | 0 | ? | -9% | -25% | 25µM*
Cc1cc(CN(C)C(=O)CC2C(=O)NCCN2Cc2c(F)cccc2Cl)n[nH]1 (stereo not given) | -17 | -6% | -5% | 5% | 50µM*
C/C(=N\Nc1nc(C)c(C)s1)c1ccc([N+](=O)[O-])cc1 | -2 | 14µM* | 9% | ? | ?
CC(C)CN(C[C@@H](O)[C@H](Cc1ccccc1)NC(=O)O[C@H]1CO[C@H]2OCC[C@H]21)S(=O)(=O)c1ccc(N)cc1 | . | . | . | . | 12%
SMILES | FBPA coupling cs | Tau ThT inhib | Tau fibril FP | Tau fluor counter | Sfp inh
CN(C)c1ccc(NC(=O)c2ccc(COc3cccc(Cl)c3)o2)cc1 | -4 | 11µM* | ? | ? | ?
CN(C)c1ccc(CNC(=O)CN2C(=O)C3CCCCN3c3ccc(C(=O)N4CCCC4)cc32)cc1 (stereo not given) | . | -9% | -3% | -5% | .
O=C(COC(=O)c1cccc(NC(=O)c2ccc(Br)cc2)c1)c1ccc(Cl)cc1 | . | -8% | ? | -18% | .
CCOC(=O)c1ccc([N+](=O)[O-])cc1NC(C)=O | 2 | -4% | -3% | 3% | 9%
Oc1[nH]c2ccccc2c1N=Nc1ccccc1 | 0 | ? | -5% | ? | -13%
Nc1nonc1C(=O)N/N=C/c1ccc(-c2ccc(Cl)c(C(=O)O)c2)o1 | -2 | ? | 5% | 7% | 8.9µM*
O=C(COc1ccccc1Cl)N1CCN(c2ccc(F)cc2)CC1 | -1 | -6% | 4% | -9% | 4%
CO[C@@H]1COC(=O)[C@H](C)NC(=O)C/C=C\[C@@H](C)[C@@H](NS(=O)(=O)c2ccc(C)cc2)COC(=O)C/C=C\[C@@H]1C | 0 | -3%[11.5 µM] | 5%[11.6 µM] | 2%[11.6 µM] | ?
CCc1ccc(NC(=O)C2CCC(CNS(=O)(=O)c3cccs3)CC2)cc1 (stereo not given) | . | -3% | -18% | -1% | .
COc1cc2c(cc1OC)C(C)N(C(=O)c1cc3n(n1)C(C(F)(F)F)CC(c1ccco1)N3)CC2 (stereo not given) | -13 | ? | -10% | -25% | 40µM*
C=C1CCN(C(Cc2ccccc2)C(=O)NC2CCN(Cc3ccccc3)CC2)S(=O)(=O)c2ccccc21 (stereo not given) | -2 | . | . | . | -12%
O=C(O)c1cccc(N/N=C/C2=C(Cl)c3cc(Cl)ccc3SC2)c1 | 11 | 6.3µM* | ? | ? | -22%

Screening results (PubChem BioAssay)
